Pf growth 96h – P. falciparum growth inhibition at 96 hours. Potency, µM (highest dose often 28.7 µM), for inactives: top-dose activity change, negative = inhibition, most hits filed as inhibitors. actives 6.9% (n = 320,000). P. falciparum luciferase reporter growth, 96 h. AID 504834
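Plates of compound plus infected erythrocytes (2% hematocrit, 0.05% parasitemia final) incubate 96 hours, 37 C, 5% CO2. Detection reagent added; reduced luminescence from the parasites' luciferase reporter flags inhibition.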
Pf growth 48h – P. falciparum growth inhibition at 48 hours (one generation); P. falciparum luciferase growth in erythrocytes, 48 h; Potency, µM (highest dose often 28.7 µM), inactives show at the highest dose activity change, negative = inhibition, most hits filed as inhibitors; actives 5.9% (n = 310,000); AID 504832
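First compound was added to culture medium, then infected red cells at 0.1% parasitemia and 2% hematocrit (final). After incubation at 37 C under 5% CO2, luciferase detection reagent was dispensed and light output recorded.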
HCV inh – HCV inhibition. Huh7.5.1 HCVcc-Cre infection, luciferase reporter, 44 h. Potency, µM (doses to about 41.8 µM), for the others: at the highest dose activity change, negative = inhibition, most hits filed as inhibitors. actives 3.4% (n = 340,000). AID 651820
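Luciferase read-out (15 sec integration) after a 15 min room-temperature substrate step quantifies HCVcc-Cre infection. Cells, 1,000 per well, had compound added 4 h post-plating, then virus at ~0.5 moi, and were cultured 44 h.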
AMA1-RON2 inh – inhibitors of Plasmodium falciparum AMA1-RON2 interaction | actives 0.2% (n = 360,000) | AlphaScreen AMA1-biotinylated RON2 peptide binding | Potency, µM (top dose mostly 58.2 µM), without a hit: top-dose activity change, negative = inhibition, usual class: inhibitors;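 note: 0% = vehicle wells and -100% = peptide control; nearly all actives have a fitted effect of over 45% in size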
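AMA1 (3D7) with his tag at 25 nM final met compounds first, then biotinylated RON2 peptide at 25 nM; detection used donor plus acceptor beads, 10 µg/mL apiece, read by AlphaScreen after 30 min at room temperature.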
The depositor's hits bear a star; ? = inconclusive; · = not tested or not shown; [ ] = dose if it differs, or a comment. The list is not random: actives were taken first. Their share in the collection is about 11%. Calls come from the whole dose curve; as a rule, active = well fitted curve in the direction sought with a large enough effect; inconclusive = small, poorly fitted or top-dose-only effect, or another doubt; inactive = no such curve, though single readings can be large; an effect the other way counts as inactive or inconclusive. Unless noted, % is set by controls: 0 for no effect and ±100 for the full control effect; potency is the fitted concentration of half-maximal effect.

SMILES	Pf growth 96h	Pf growth 48h	HCV inh	AMA1-RON2 inh
CCOCCCNC(=O)CCNS(=O)(=O)c1ccc(C)cc1	9.3µM*	5%	-3%	-3%
CCN=C1SC(C(=O)Nc2cccc(Br)c2)CC(=O)N1CC (centres undefined)	49%	9%	-6%	5%
Cc1ccc(NC(=O)CCC(=O)N/N=C/C=C/c2ccccc2)cc1	156%	-13%	-3%	-16%
COc1cccc(NC(=O)c2cc(Cl)nnc2Cl)c1	?	3.7µM*	?	14%
COc1cccc(NC(=O)c2ccc3c(c2)OCO3)c1	9.3µM*	223%	0%	12%
COc1ccccc1Nc1nc(-c2ccccc2)nc2ccccc12	-1%	6%	10µM*	90%
CC(=O)Nc1ccc(N/C=C/C(=O)c2ccccc2)cc1	2%	144%	12%	-9%
Cc1onc(-c2ccccc2)c1-c1nnc(COC(=O)c2ccc(O)cc2)o1	?	-19%	?	60%
CC(C)Oc1ccc(S(=O)(=O)N2CCCCC2)cc1NC(=O)CN1CCCC1c1cccs1 (centres undefined)	4.1µM*	4.1µM*	?	0%
CCOC(=O)C1CCN(C(=O)c2ccc(C)o2)CC1	·	·	6%	9%
CCc1ccc(C(=O)COC(=O)C2CCN(c3ccc(C(F)(F)F)cn3)CC2)cc1	0%	7%	-2%	10%
COc1ccc(C2=NN(C(=O)CSc3nc(=O)n4cc(C)ccc4n3)C(c3ccc(C)cc3)C2)cc1 (centres undefined)	8.3µM*	?	?	2%
CN(C)c1nc(NCc2ccccc2)nc(SCC(=O)Nc2ccccc2)n1	?	?	?	4%
C[n+]1ccc(/C=C/c2ccc(Br)cc2)cc1	1.3µM*	0.33µM*	?	-17%
CCC(C)N(C(=O)COc1ccc(NC(C)=O)cc1)C1CCS(=O)(=O)C1 (centres undefined)	-48%[5.75 µM]	-17%	8%	-4%
O=C(Nc1cccc(S(=O)(=O)NC2=NCCCCC2)c1)c1ccc(Cl)cc1	?	-7%	?	10%
Cc1cc(NC(=O)CSCC(=O)N(C)Cc2c(F)cccc2Cl)no1	?	?	14%	27%
COc1ccc(NC(=O)[C@@H]2CC=C[C@@H]3CCN(Cc4ccccc4)C(=O)[C@@H]32)cc1	·	·	16%	17%
COCCCNC1=C(Cl)C(=O)c2ccccc2C1=O	2.3µM*	4.1µM*	-15%	10%
Cc1ccc(S(=O)(=O)N2CCCCC2)cc1NC(=O)c1ccc(Br)o1	?	7.4µM*	-26%	-4%
Cn1c(=O)c2c(nc(CN3CCN(C(=O)c4ccco4)CC3)n2Cc2ccccc2F)n(C)c1=O	1.5µM*	·	9%	9%
CC(C)c1ccc(C(C(=O)NC2CCCCC2)N(C(=O)c2ccccn2)c2cccnc2)cc1 (centres undefined)	?	10µM*	7%	-8%
CCO[C@H]1OC(C(=O)O)=C[C@@H](c2ccc3c(c2)OCO3)[C@@H]1CCCO	26%	0%	2.5µM*	9%
CCOC(=O)[C@]12CCC=C1N(Cc1ccccc1)C(=O)[C@H](CC(=O)NCc1cccs1)C2	·	·	·	3%
CC(=O)Oc1ccc(C23c4ccccc4C2(OC(C)=O)c2cc(OC(C)=O)ccc23)cc1 (centres undefined)	·	·	11µM*	25%
SMILES	Pf growth 96h	Pf growth 48h	HCV inh	AMA1-RON2 inh
COCCN(C(=O)CSc1cc(C)c2ccccc2n1)c1c(N)n(CC(C)C)c(=O)[nH]c1=O	33%	17%	13%	-4%[11.6 µM]
COc1ccc(C)cc1NC(=O)CN1CCN(S(=O)(=O)c2ccc(Br)cc2)CC1	·	?	-4%	3%
CC(=O)Nc1ccc(N(C(=O)CNC(=O)c2cccs2)C(C(=O)NCC2CCCO2)c2ccccc2)cc1 (centres undefined)	28%	-7%	8%	0%
Cc1ccc(S(=O)(=O)N2CCC[C@H]2C(=O)NC2CCCCC2)cc1	·	·	-8%	-9%
O=C(CCCn1c(SCc2cc(=O)n3ccccc3n2)nc2ccccc2c1=O)NCC1CCCO1 (centres undefined)	?	-23%	1%	-19%
Cc1ccc(-c2[nH]c3cc(C(=O)NCCCn4ccnc4)ccc3c(=O)c2O)cc1	?	13µM*	-2%	-3%
COc1ccc(Nc2c3c(nc4c(-c5ccccc5)c(C)nn24)CCC3)cc1	5.9µM*	13µM*	10%	41%
CCC(NC(=O)NC1=NCCS1)(C(F)(F)F)C(F)(F)F	0.21µM*	7%	-11%	-11%
